Results as given in PubChem BioAssay (NCI).
The panel holds about 83,000 compounds, 20% with a hit somewhere; the sample as a whole holds those more often.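 Treatment: one concentration, 48 hours, 96-well format. Scoring: percent growth, with anything below 10 considered active.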 Active and inactive are the calls of the source.

Key:
Test in all cases: NCI-60 one-dose screen, 48 h (100 = growth as untreated, 0 = no growth, -100 = all killed)
NCI-H23 lung = conditions: 10 µM
NCI-H226 lung = conditions: 10 µM
NCI-H522 lung = conditions: 10 µM
K-562 leukemia = conditions: 10 µM
MDA-MB-231 breast = conditions: 10 µM
RXF 393 renal = conditions: 10 µM
LOX IMVI melanoma = conditions: 10 µM
EKVX NSCLC = conditions: 10 µM
CAKI-1 renal = conditions: 10 µM
MOLT-4 leukemia = conditions: 10 µM
SR leukemia = conditions: 10 µM
HS 578T breast = conditions: 10 µM
SW-620 colon = conditions: 10 µM
MDA-MB-468 breast = conditions: 10 µM unless noted
NCI-H460 lung = conditions: 10 µM
U251 CNS = conditions: 10 µM
PC-3 prostate = conditions: 10 µM
OVCAR-5 ovarian = conditions: 10 µM
OVCAR-3 ovarian = conditions: 10 µM
T-47D breast = conditions: 10 µM

Measured: growth

Cc1ccc2[nH]c(=S)n(-c3ccc(F)cc3)c(=O)c2c1
inactive: NCI-H23 lung 98.7% | NCI-H226 lung 97.6% | NCI-H522 lung 97.9% | K-562 leukemia 96.6% | MDA-MB-231 breast 93.1% | RXF 393 renal 98.2% | LOX IMVI melanoma 92.7% | EKVX NSCLC 95.1% | CAKI-1 renal 97.3% | MOLT-4 leukemia 106% | SR leukemia 103% | HS 578T breast 104% | SW-620 colon 102% | MDA-MB-468 breast 92.1%

CCC[Se]C(=O)c1ccc(C(=O)[Se]CCC)s1
active: NCI-H23 lung -49.2% | NCI-H226 lung -50.9% | NCI-H460 lung -11.9% | K-562 leukemia 7.32% | RXF 393 renal -41.3% | U251 CNS -60.4% | PC-3 prostate 4.67% | EKVX NSCLC -79.7% | CAKI-1 renal -78.1% | MOLT-4 leukemia 7.32% | OVCAR-5 ovarian -35.6% | MDA-MB-468 breast -80.6%
inactive: SR leukemia 18.5%

COC(=O)C[C@](O)(CCC(C)C)C(=O)O[C@@H]1C(OC)=C[C@]23CCCN2CCc2cc4c(cc2[C@H]13)OCO4
active: NCI-H23 lung -68% | NCI-H226 lung -55.1% | NCI-H460 lung -20.6% | NCI-H522 lung -80.7% | K-562 leukemia 1.57% | RXF 393 renal -89.6% | U251 CNS -27.3% | PC-3 prostate -19% | LOX IMVI melanoma -82.6% | EKVX NSCLC -23.9% | MOLT-4 leukemia -7.96% | OVCAR-3 ovarian -26.9% | HS 578T breast -22.2% | T-47D breast -24% | SW-620 colon -7.29% | MDA-MB-468 breast -83.8%

O=C(/C=C/c1ccccc1)c1nc2ccccc2n1Cc1ccc(F)cc1
active: NCI-H23 lung -45.9% | NCI-H226 lung -48.5% | NCI-H460 lung -28.9% | NCI-H522 lung -33% | K-562 leukemia -8.55% | RXF 393 renal -89.3% | U251 CNS -73.6% | MOLT-4 leukemia -4.66% | SR leukemia -16.4% | OVCAR-5 ovarian -15.1% | T-47D breast -15.9% | MDA-MB-468 breast -90.3%

O=C(/C=C/c1ccc(Br)cc1)c1nc2ccccc2n1Cc1ccc(Br)cc1
inactive: PC-3 prostate 18.7%
active: NCI-H23 lung -36.3% | NCI-H226 lung -70.1% | K-562 leukemia 0.898% | RXF 393 renal -82% | MOLT-4 leukemia -4.04% | SR leukemia -13.9% | T-47D breast 1.99% | MDA-MB-468 breast -74.3%

CC[C@]12C=CCN3CC[C@@]4(c5ccc(OC)cc5N(C)[C@H]4[C@@](O)(C(=O)OC)[C@@H]1OC(=O)CCC[P+](C1CCCCC1)(C1CCCCC1)C1CCCCC1)[C@@H]32
active: NCI-H23 lung -4.73% | NCI-H226 lung -20% | K-562 leukemia 3.31% | MDA-MB-231 breast -90.8% | RXF 393 renal -70.3% | U251 CNS -82.5% | PC-3 prostate -12% | LOX IMVI melanoma -96% | MOLT-4 leukemia 2.35% | HS 578T breast -33% | T-47D breast -1.81% | SW-620 colon 3.91% | MDA-MB-468 breast -79.6%
inactive: EKVX NSCLC 15.4% | SR leukemia 29.1% | OVCAR-5 ovarian 11%

O=C(NCCCCC(c1ccc(F)cc1)c1ccc(F)cc1)Nc1ccc([N+](=O)[O-])c(C(F)(F)F)c1
active: NCI-H23 lung -10.2% | NCI-H226 lung 0.603% | NCI-H522 lung -16.9% | MDA-MB-231 breast -70% | RXF 393 renal -41.3% | LOX IMVI melanoma -73.8% | EKVX NSCLC 4.51% | CAKI-1 renal -3.31% | OVCAR-3 ovarian 1.5% | HS 578T breast -3.33% | T-47D breast -10.4% | SW-620 colon 8.81% | MDA-MB-468 breast -31.7%

N#C[Se]CC(=O)Nc1cccc(C(F)(F)F)c1
inactive: K-562 leukemia 20.5% | SR leukemia 18.5% | T-47D breast 51%
active: NCI-H23 lung -46.7% | NCI-H460 lung -9.31% | NCI-H522 lung -70.2% | RXF 393 renal -40.9% | EKVX NSCLC -94.5% | CAKI-1 renal -72.1% | MOLT-4 leukemia 9.42% | OVCAR-5 ovarian -36.7% | OVCAR-3 ovarian -13.7% | MDA-MB-468 breast -86.7%

C=CC[Se]C(=O)c1cncc(C(=O)[Se]CC=C)c1
active: NCI-H23 lung -74.7% | NCI-H226 lung -24.6% | K-562 leukemia -15.7% | RXF 393 renal -91.9% | CAKI-1 renal -8.92% | MOLT-4 leukemia -22.9% | SR leukemia -13.3% | OVCAR-5 ovarian -86.6% | MDA-MB-468 breast -85.2%

COc1ccc(OC)c(/C=C/C(=O)c2nc3ccccc3n2Cc2ccc(F)cc2)c1
active: NCI-H23 lung -49.1% | NCI-H460 lung -30.9% | K-562 leukemia 0.885% | RXF 393 renal -52.5% | MOLT-4 leukemia -6.12% | SR leukemia -8.46% | OVCAR-3 ovarian -12% | MDA-MB-468 breast -57.3%
inactive: CAKI-1 renal 32.2%

COc1cc(OC)c(S(=O)(=O)N(CCCl)CCCl)cc1C(=O)/C=C/c1cc(OC)c(OC)c(OC)c1
active: NCI-H226 lung 7.87% | K-562 leukemia 4.13% | RXF 393 renal -75.5% | LOX IMVI melanoma -84.5% | CAKI-1 renal -5.59% | MOLT-4 leukemia -1.79% | SR leukemia 2.75% | OVCAR-5 ovarian -1.21% | OVCAR-3 ovarian -3.7% | SW-620 colon 7.43%
inactive: MDA-MB-231 breast 23.4% | PC-3 prostate 10.3% | HS 578T breast 78.3% | T-47D breast 21%

CN(C)CCc1cn(C2CCC2)c2cccc(O)c12
active: K-562 leukemia 1.37%
inactive: MDA-MB-231 breast 76% | RXF 393 renal 53.2% | LOX IMVI melanoma 50.4% | EKVX NSCLC 94.9% | MOLT-4 leukemia 57.2% | SR leukemia 52.8% | HS 578T breast 47.7% | SW-620 colon 23% | MDA-MB-468 breast 44.6%
